Measured values as given in article PMC4336329 (PLoS ONE, 2015).
In all, about 310,000 compounds went through this assay and about 14,000 (4.5%) showed an effect of 50% or more. Effects have a minus sign here. Only a selection was taken, and strong results are over-represented in it overall.

The compounds below were run against human ether-à-go-go-related gene (hERG) potassium channel (human, UniProt Q12809) (assay: primary screen, population patch clamp on CHO cells stably expressing hERG; higher = less effect of the substance).
Chain of human ether-à-go-go-related gene (hERG) potassium channel (Q12809 whole entry, looked up): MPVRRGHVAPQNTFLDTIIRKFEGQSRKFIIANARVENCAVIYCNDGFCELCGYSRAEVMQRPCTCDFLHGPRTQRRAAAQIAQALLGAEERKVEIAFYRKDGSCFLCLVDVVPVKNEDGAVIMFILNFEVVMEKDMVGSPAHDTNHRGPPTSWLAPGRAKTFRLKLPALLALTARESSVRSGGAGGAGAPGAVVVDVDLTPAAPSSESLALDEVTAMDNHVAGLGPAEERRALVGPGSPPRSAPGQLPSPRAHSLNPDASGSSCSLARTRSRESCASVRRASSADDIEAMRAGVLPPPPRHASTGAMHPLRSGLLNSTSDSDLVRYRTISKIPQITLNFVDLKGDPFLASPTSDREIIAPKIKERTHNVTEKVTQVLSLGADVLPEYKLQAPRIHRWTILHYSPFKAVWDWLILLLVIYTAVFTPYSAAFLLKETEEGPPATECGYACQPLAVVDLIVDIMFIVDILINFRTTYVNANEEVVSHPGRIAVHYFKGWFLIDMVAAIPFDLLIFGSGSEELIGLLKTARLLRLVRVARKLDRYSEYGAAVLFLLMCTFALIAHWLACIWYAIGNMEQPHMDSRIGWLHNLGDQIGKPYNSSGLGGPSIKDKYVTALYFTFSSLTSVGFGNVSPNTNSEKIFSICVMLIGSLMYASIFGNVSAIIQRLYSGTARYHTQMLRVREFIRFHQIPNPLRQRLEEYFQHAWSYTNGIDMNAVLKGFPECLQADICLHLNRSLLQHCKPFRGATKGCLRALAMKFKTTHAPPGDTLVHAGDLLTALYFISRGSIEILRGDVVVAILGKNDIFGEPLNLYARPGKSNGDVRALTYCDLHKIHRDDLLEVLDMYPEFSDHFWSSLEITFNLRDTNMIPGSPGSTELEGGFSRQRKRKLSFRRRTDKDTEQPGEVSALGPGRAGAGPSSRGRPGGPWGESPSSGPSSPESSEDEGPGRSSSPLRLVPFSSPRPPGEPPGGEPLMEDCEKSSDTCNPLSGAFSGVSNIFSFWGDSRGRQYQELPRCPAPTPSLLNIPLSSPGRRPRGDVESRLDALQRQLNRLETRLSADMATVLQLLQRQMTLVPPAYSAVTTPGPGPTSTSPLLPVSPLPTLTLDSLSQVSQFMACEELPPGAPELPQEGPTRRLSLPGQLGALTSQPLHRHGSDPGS
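Also: peak tail current of the secondary pulse compared with the same well before compound.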

| SMILES | hERG current change (%, negative = inhibition) at 10uM |
| --- | --- |
| O=S(=O)(c1cccc(C(F)(F)F)c1)N(CCCN1CCOCC1)Cc1cccs1 | -74.9% |
| COc1ccccc1C(=O)NCC1(c2ccccc2)CCCC1 | 1.65% |
| COc1ccc(CCCc2nnc(SCC(=O)Nc3cc(C)ccc3C)o2)cc1 | 0.676% |
| COc1ccc(/C=N/NC(=O)c2cccc(NC(=O)c3ccccc3Cl)c2)cc1OC | -3.89% |
| Cc1ccccc1-n1cnnc1SCC(=O)N1CCN(c2ccccc2)CC1 | -57.7% |
| O=C(C1CCCN(S(=O)(=O)c2ccccc2)C1)N1CCCCC1 (stereo not drawn) | 7.94% |
| Cc1cc(N2CCCC(C(=O)Nc3cccc4ccccc34)C2)n2ncnc2n1 (stereo not drawn) | -61.9% |
| OC(CCc1ccncc1)COc1ccccc1 (stereo not drawn) | 3.52% |
| O=C1c2ccccc2C(=O)N1CCCCN(C(=O)c1ccco1)c1ccc(Cl)cc1 | -55.7% |
| COc1ccc(Cl)cc1C(=O)C1CCCN(CCO)C1 (stereo not drawn) | -11.2% |
| CCc1c(C)nc2c(C)cccc2c1SCCC#N | 17.7% |
| CCOC(=O)C1(CC2CCCCO2)CCN(C(=O)Nc2ccc(SC)cc2)CC1 (stereo not drawn) | 2.65% |
| Cn1cc(S(=O)(=O)NCc2ccco2)c(=O)n(C)c1=O | 3.03% |
| O=c1cc(CN2CCN(Cc3ccccc3)CC2)c2ccc(O)c(O)c2o1 | -65.8% |
| CC1CCCC(C)N1CCCNC(=O)c1csc2c1CCCCC2 (stereo not drawn) | -49.3% |
| Cc1ccc(S(=O)(=O)NCC(=O)OCc2cc(=O)oc3c(C)c(C)ccc23)cc1C | -16.7% |
| O=C(Nc1nccs1)c1ccc(Cl)cc1[N+](=O)[O-] | -9.1% |
| CCN(CC(=O)NCc1ccc(Cl)cc1)C(=O)CSc1ccccc1F | -19.3% |
| COCCNC(=O)c1cccc(OC2CCN(Cc3ccc(Cl)c(F)c3)CC2)c1 | -37.5% |
| Cc1ccc(C(=O)C(C)OC(=O)CN2C(=O)NC3(CCCC3)C2=O)cc1C (stereo not drawn) | 9.76% |
| COc1ccc(N2CCN(S(=O)(=O)CCNC(=O)c3ccc(Br)o3)CC2)cc1 | 10.6% |
| O=C(c1cc(F)ccc1F)C1CCCN(Cc2ccc3nonc3c2)C1 (stereo not drawn) | -12% |
| O=C(C1COc2ccccc2O1)N1CCOCC1 (stereo not drawn) | 10.5% |
| COc1ccc(NC(=O)Cn2c(=O)oc3cc(S(=O)(=O)N4CCCC4)ccc32)cc1 | 5.26% |

| SMILES | hERG current change (%, negative = inhibition) at 10uM |
| --- | --- |
| COCCN(C(=S)Nc1ccc(C)cc1)C(C)c1cccnc1 (stereo not drawn) | -22.9% |
| CC1(C)CC(=O)C(=Cc2cn(-c3ccccc3)nc2-c2ccccc2)C(=O)C1 | -24.1% |
| Cc1cc(C)cc(NC(=O)CN2C(=O)C3CC=CCC3C2=O)c1 (stereo not drawn) | 4.39% |
| Cc1cc(C)n(-c2ccc(F)cc2CN2CCN(Cc3ccccc3)C(CCO)C2)n1 (stereo not drawn) | -37.2% |
| COc1ccccc1OCC(=O)Nc1c2c(nn1-c1ccccc1)CS(=O)(=O)C2 | -8.22% |
| CCCCCn1c(CCNC(=O)CCC)nc2ccccc21 | -57.2% |
| COc1ccc(-n2ncc3c2CC(C)(C)CC3NC(=O)Cc2nonc2C)cc1 (stereo not drawn) | 3.4% |
| CCCOc1ccc(NC(=O)CC2C(=O)N(CC)C(=S)N2CCNC(C)=O)cc1 (stereo not drawn) | -11.5% |
| COc1cc(OC)c2c(-c3ccccc3)cc(=O)oc2c1C(CCN1CCCC1)c1ccc2c(c1)OCO2 (stereo not drawn) | -46.9% |
| CC(C)CCN1CCN(Cc2c(F)cccc2Cl)CC1CCO (stereo not drawn) | -21.6% |
| COc1ccccc1NC(=O)c1cc(-c2ccc(C)o2)nc2ccccc12 | -60.7% |
| O=C(CSc1nnnn1C1CCCCC1)Nc1cccc(NC(=O)c2ccco2)c1 | -27.8% |
| O=C(NNc1nc(-c2ccccc2)cs1)c1ccccc1 | 3.27% |
| CCC(C(=O)NC(C)(C)C)N(C(=O)Cn1nnc(-c2cccs2)n1)c1cnc2ccccc2c1 (stereo not drawn) | -13.3% |
| Cc1ccc(S(=O)(=O)N(C)c2ccc(OCC(=O)NCC3(N(C)C)CCCCC3)cc2)cc1 | -73.5% |
| COc1ccccc1C(=O)N1CCN(c2nc3cc(C)c(C)cc3cc2C#N)CC1 | -2.28% |
| CCN(CC#CCC(O)(c1ccccc1)C1CCCC1)C(C)C.Cl (stereo not drawn) | -18.9% |
| CCN(CC)c1ccc(NC(=O)c2cccnc2)c(C)c1 | 26.9% |
| O=C(CSc1nnnn1-c1cccc2ccccc12)N1CCOCC1 | -25% |
| CCCOc1ccc(Cn2c(C)nc([N+](=O)[O-])c2SCC(O)COC)cc1[N+](=O)[O-] (stereo not drawn) | -66% |
| COc1ccc(-c2nc3nc(C)cc(=O)n3[nH]2)cc1 | 17.9% |
| CC(=O)N(CCCCN1C(=O)c2ccccc2C1=O)c1ccc(C)cc1 | -34.5% |
| CCOc1cc(/C=N/NC(=O)NN(C)c2ncc(C(F)(F)F)cc2Cl)ccc1O | -54.3% |
| Cc1ccc(-c2ccc(/C=N/c3ncn[nH]3)o2)cc1Cl | 11.6% |

| SMILES | hERG current change (%, negative = inhibition) at 10uM |
| --- | --- |
| O=S(=O)(Nc1cccnc1)c1ccc(F)cc1 | 16.6% |
| CCNC(=O)CSc1nc(-c2ccccc2)cs1 | -4.81% |
| Cc1cc(=O)c2cc(C(=O)c3ccccc3)ccc2[nH]1 | -4.4% |
| O=C(CN1CCN(Cc2ccccc2F)CC1)Nc1ccccc1Cl | -27.6% |
| COc1ccc(N(CC(=O)Nc2cccc(C(C)=O)c2)S(C)(=O)=O)cc1OC | -10.5% |
| CCCOc1ccc2oc(=O)c3c(c2c1)CCCN3C(=O)CN1CCN(c2ncccn2)CC1 | -70.1% |
| COc1ccc(C(=O)C2CCCN(Cc3ccc4nonc4c3)C2)c(C)c1 (stereo not drawn) | -20.3% |
| CCn1c(SCCOc2ccc(Cl)cc2)nnc1-c1cccs1 | -53.8% |
| Cc1ccccc1C(=O)NC(=S)Nc1ccc(S(=O)(=O)N2CCN(C)CC2)cc1 | 7.75% |
| O=C(c1ccco1)N1CCN(C(=O)C2CCCN(S(=O)(=O)Cc3ccccc3)C2)CC1 (stereo not drawn) | -35.4% |
| CCCn1c(-c2cc(OC)c(OC)c(OC)c2)nc2c1c(=O)[nH]c(=O)n2Cc1ccccc1 | 5.09% |
| O=C(COc1ccccc1Cl)NCCCNC(=O)c1ccco1 | 2.17% |
| OCCC1CN(C/C=C/c2ccco2)CCN1Cc1ccccc1 (stereo not drawn) | -8.57% |
| COc1ccccc1CNC(=O)C1COc2ccccc2O1 (stereo not drawn) | -15.1% |
| CCOC(=O)C1(CCCc2ccccc2)CCN(C2CCCC2)CC1 | -69.7% |
| CC(=O)Nc1cccc(C(=O)NCC2(N3CCCCC3)CCCCC2)c1 | 19.4% |
| Cc1ccc(C2NC(=O)NC3=C2CCc2ccccc23)cc1 (stereo not drawn) | 2.59% |
| O=C(CNC(=O)c1ccccc1)NCc1nc2ccccc2[nH]1 | 3.76% |
| COC1(OC)N=C(N)C2(C#N)C(c3ccccc3)NC(C)=CC12C#N (stereo not drawn) | 2.16% |
| CC(NC(=O)[C@H](C)NC(=O)c1ccco1)c1ccc(S(N)(=O)=O)cc1 (stereo partly drawn) | 18.9% |
| CC(C)[C@H](NC(=O)C1CCN(S(=O)(=O)c2ccccc2)CC1)C(=O)NCc1ccccc1 | 10.2% |
| CCCN(CCC)CCNC(=O)c1cc2c(-c3ccccc3F)nn(C)c2s1 | -47.2% |
| CCC(CC)C(=O)N1CCN(c2ccccc2)CC1 | -2.08% |
| CCOC(=O)c1sc(NC(=O)CSc2ncn(-c3ccccc3)n2)nc1C | 7.23% |

| SMILES | hERG current change (%, negative = inhibition) at 10uM |
| --- | --- |
| CCOC(=O)c1cnc(SCC(=O)OC)nc1N | 52.5% |
| O=C(O)C1C2C=CC(C2)C1C(=O)NCc1cccs1 (stereo not drawn) | 9.44% |
| N#CC1=C(N)Oc2cc(N)ccc2C1c1ccc(F)cc1F (stereo not drawn) | -22.9% |
| COc1ccc(NC(=O)c2ccc(OC)cc2)cc1 | -30% |
| CCOC(=O)C1(CCOc2ccccc2)CCN(Cc2cccs2)CC1 | -81.8% |
| O=C(COc1ccc(S(=O)(=O)N2CCOCC2)cc1)N1CCN(Cc2ccc3c(c2)OCO3)CC1 | -10% |
| CCCc1ccc2oc(C(=O)N3CCCC3)c(C)c2c1 | -7.11% |
| COc1ccccc1CN1CCCCC1C(=O)O (stereo not drawn) | 9.48% |
| CCCN1CCC(=O)N([C@H](COc2ccccc2)Cc2ccccc2)CC1 | -68.1% |
| O=C1NC(=O)C(CCc2ccncc2)(Cc2cccc(Cl)c2Cl)C(=O)N1c1ccc(Br)cc1 (stereo not drawn) | -11% |
| CC1(C)Cc2c(cnn2-c2ccccc2)C(NC(=O)CCc2ccncc2)C1 (stereo not drawn) | -68.8% |
| CC(NS(=O)(=O)c1ccc(OCC(=O)Nc2cccc([N+](=O)[O-])c2)cc1)c1ccccc1 (stereo not drawn) | 3.21% |
| CN(C)c1nc(N(C)C)nc(N(C#N)CCOc2ccccc2)n1 | -4.58% |
| CCOc1ccc(S(=O)(=O)N2CCOCC2)cc1NC(=O)CSCc1c(C)noc1C | -17.3% |
| CCn1c(=O)c(C(=O)NCCNCCO)c(O)c2ccccc21.Cl | 5.89% |
| CCOc1cc(/C=N/NC(=O)CN2CCOCC2)ccc1OCc1ccccc1 | -9.58% |
| COc1ccc(NC(=O)c2ccc(S(=O)(=O)N3CCCC3)cc2)cc1OC | -158% |
| CCCn1c(N)c(C(=O)CN(C)CC(=O)Nc2c(Cl)cccc2Cl)c(=O)[nH]c1=O | -9.48% |
| O=C(Nc1ccc(-n2ccnc2P(=O)(O)c2ccccc2)cc1)c1ccccc1Br | -14.9% |
| CC1CCN(S(=O)(=O)c2ccc3c(c2)N(CC(=O)NCCCN2C(C)CCCC2C)C(=O)CO3)CC1 (stereo not drawn) | 17.3% |
| CC(NCc1ccc(OCc2ccc(Cl)cc2)cc1)C(O)c1ccccc1.Cl (stereo not drawn) | -62.5% |
